In publication PMC11062922 (Nature Chemical Biology, 2023) one finds potency estimated from few doses data, which are given here for five compounds.

Holding throughout (set-up): species or system human, MV4-11 + K-562 + COLO205 + SK-N-BE2 + OVCAR-8
One test has as its system CDC42. Particulars: read-out: apparent Kd; compound concentrations: 100 nM and 1000 nM (sheet 'Samples'), CATDS: 0.115085372614253; n = 1.
Another test relates to EGFR. Particulars: read-out: apparent Kd; compound concentrations: 100 nM and 1000 nM (sheet 'Samples'), CATDS: 0.71685181489177596; n = 1.
For the next test, the system named is ERBB3. To be noted: read-out: apparent Kd; compound concentrations: 100 nM and 1000 nM (sheet 'Samples'), CATDS: 0.132982955491593; n = 1.
The subject of the next test is NNT. Particulars: read-out: apparent Kd; compound concentrations: 100 nM and 1000 nM (sheet 'Samples'), CATDS: 0.11921325436386; n = 1.
In another test the test system is RAB5C. Particulars: read-out: apparent Kd; compound concentrations: 100 nM and 1000 nM (sheet 'Samples'), CATDS: 0.157008240219803; n = 1.
For the next test, the system named is RIPK2. Particulars: read-out: apparent Kd; compound concentrations: 100 nM and 1000 nM (sheet 'Samples'), CATDS: 0.27482887705752401; n = 1.
The subject of a further test is CDK16. Particulars: read-out: apparent Kd; compound concentrations:100 nM and 1000 nM (sheet 'Samples'); n = 1.
In a further test the test system is CDKL5. Particulars: read-out: apparent Kd; compound concentrations:100 nM and 1000 nM (sheet 'Samples'); n = 1.
A further test concerns GSK3A. To be noted: read-out: apparent Kd; compound concentrations:100 nM and 1000 nM (sheet 'Samples'); n = 1.
The test system of another test is GSK3B. To be noted: read-out: apparent Kd; compound concentrations:100 nM and 1000 nM (sheet 'Samples'); n = 1.
For a further test, the system named is CDC7. Particulars: read-out: apparent Kd, n = 1.
The next test deals with PIK3CD. Particulars: read-out: apparent Kd; compound concentrations:100 nM and 1000 nM (sheet 'Samples'); n = 1.
In another test the test system is TGFBR1. Particulars: read-out: apparent Kd; compound concentrations:100 nM and 1000 nM (sheet 'Samples'); n = 1.
The next test deals with CDK2. To be noted: read-out: apparent Kd; compound concentrations:100 nM and 1000 nM (sheet 'Samples'); n = 1.
In the next test the test system is CDK9. Particulars: read-out: apparent Kd; compound concentrations:100 nM and 1000 nM (sheet 'Samples'); n = 1.
For a further test, the system named is CLK1. To be noted: read-out: apparent Kd; compound concentrations:100 nM and 1000 nM (sheet 'Samples'); n = 1.
Another test relates to CLK2. Particulars: read-out: apparent Kd; compound concentrations:100 nM and 1000 nM (sheet 'Samples'); n = 1.
The next test concerns CLK4. To be noted: read-out: apparent Kd; compound concentrations:100 nM and 1000 nM (sheet 'Samples'); n = 1.
A further test relates to ICK. To be noted: read-out: apparent Kd; compound concentrations:100 nM and 1000 nM (sheet 'Samples'); n = 1.
The next test has as its system NUAK2. Particulars: read-out: apparent Kd; compound concentrations:100 nM and 1000 nM (sheet 'Samples'); n = 1.
In a further test the test system is PRKCA. Particulars: read-out: apparent Kd; compound concentrations:100 nM and 1000 nM (sheet 'Samples'); n = 1.
A further test deals with PRKCB. Particulars: read-out: apparent Kd; compound concentrations:100 nM and 1000 nM (sheet 'Samples'); n = 1.
In a further test the test system is PRKCD. Particulars: read-out: apparent Kd; compound concentrations:100 nM and 1000 nM (sheet 'Samples'); n = 1.
A further test concerns PRKCI. Particulars: read-out: apparent Kd; compound concentrations:100 nM and 1000 nM (sheet 'Samples'); n = 1.
A further test deals with PRKCQ. To be noted: read-out: apparent Kd; compound concentrations:100 nM and 1000 nM (sheet 'Samples'); n = 1.
The subject of a further test is RPS6KA3. To be noted: read-out: apparent Kd; compound concentrations:100 nM and 1000 nM (sheet 'Samples'); n = 1.
The test system of the next test is RPS6KA6. To be noted: read-out: apparent Kd; compound concentrations:100 nM and 1000 nM (sheet 'Samples'); n = 1.
The test system of a further test is RPS6KB1. To be noted: read-out: apparent Kd; compound concentrations:100 nM and 1000 nM (sheet 'Samples'); n = 1.
The next test relates to SLK. To be noted: read-out: apparent Kd; compound concentrations:100 nM and 1000 nM (sheet 'Samples'); n = 1.
The next test has as its system STK26. To be noted: read-out: apparent Kd; compound concentrations:100 nM and 1000 nM (sheet 'Samples'); n = 1.
Another test has as its system VDAC3. Particulars: read-out: apparent Kd; compound concentrations:100 nM and 1000 nM (sheet 'Samples'); n = 1.

Where two headings read alike, the source gives them in different places.

Regarding `CN(C)c1cc2c(Nc3ccc4nc(Cc5ccccc5)[nH]c4c3)ncnc2cn1` [GW301888X], the potency estimated from few doses is 1800 nM with CDC42; 19.1 nM with EGFR; 1030 nM in the test on ERBB3; 1550 nM with NNT; 599 nM in the test with RAB5C; 133 nM in the test on RIPK2.

`CN(C)CCCC(=O)Nc1n[nH]c2nnc(-c3ccccc3)cc12.Cl` [SB-627772-A]: the potency estimated from few doses was 1840 nM in the test on CDK16, 4.6 nM in the test on CDKL5, 6.15 nM in the test on GSK3A and 17.1 nM with GSK3B.

`c1ccc(-c2cc(-c3c[nH]nc3-c3ccccn3)ccn2)cc1` [GW576604X]: the potency estimated from few doses with CDC7 (compound concentrations:100 nM and 1000 nM (sheet 'Samples')) is 1870 nM; in the test with PIK3CD it was 128 nM; with TGFBR1, 629 nM.

For the compound `NS(=O)(=O)c1cccc(-c2ccc3ncc(N4CCOCC4)nc3c2)c1` [GSK1535721A], the potency estimated from few doses with CDC7 (compound concentrations: 100 nM and 1000 nM (sheet 'Samples'), CATDS: 1) was 1940 nM.

Take `Cn1cc(C2=C(c3cn(CCCSC(=N)N)c4ccccc34)C(=O)NC2=O)c2ccccc21` [RO0318220-000]: the potency estimated from few doses was 1720 nM in the test on CDK16; 1070 nM in the test with CDK2; 694 nM with CDK9; 785 nM in the test with CLK1; 434 nM in the test with CLK2; 1430 nM with CLK4. For the same compound, the potency estimated from few doses is 158 nM in the test with GSK3A; 183 nM in the test with GSK3B; 1720 nM with ICK; 1420 nM in the test with NUAK2; 41.5 nM in the test with PRKCA; 105 nM in the test with PRKCB. Further, the potency estimated from few doses was 58.4 nM in the test on PRKCD; 2280 nM in the test with PRKCI; 121 nM with PRKCQ; 1300 nM in the test on RPS6KA3; 33.8 nM with RPS6KA6; 419 nM in the test on RPS6KB1. Further, the values for the potency estimated from few doses with SLK, in the test with STK26 and in the test with VDAC3 were 2100 nM, 1480 nM and 2310 nM, respectively.
